PubChem BioAssay AID1159580 (chemical genetic matrix, 2015)
“And” between values parts separate entries of the source, which are not always exact repeats. Equal entries are not always repeated. Among all 5,500 compounds or so, about 2,000 (36%) were called active. About 18% were inconclusive and are not listed. Rule as the data show it: active = normalized growth mostly below about 0.91 (no sharp cut-off); inconclusive = no clear call, values can overlap the other calls; inactive = mostly above about 0.92. Some of the results follow.

Test: chemical genetic growth profiling, strain panel (AID 1159580);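 also: tested at 20 µM; growth read once vehicle control cultures reached saturation at 30 °C; 1 = growth at the plate median or of vehicle wells; lower values mean less growth of the strain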
Conditions: S. cerevisiae deletion strains, growth OD
[1] = locus YGR078C, strain PAC10, active compounds read low
[2] = locus YGR229C, strain SMI1, active compounds read low
[3] = locus YJR075W, strain HOC1, active compounds read low
[4] = locus YAL013W, strain DEP1, active compounds read low
[5] = locus YBR229C, strain ROT2, active compounds read low
[6] = locus YDL101C, strain DUN1, active compounds read low
[7] = locus YDR150W, strain NUM1, active compounds read low
[8] = locus YEL061C, strain CIN8, active compounds read low
[9] = locus YHR030C, strain SLT2, active compounds read low
[10] = locus YJR043C, strain POL32, active compounds read low
[11] = locus YLR039C, strain RIC1, active compounds read low
[12] = locus YLR262C, strain YPT6, active compounds read low
[13] = locus YMR263W, strain SAP30, active compounds read low
[14] = locus YPL055C, strain LGE1, active compounds read low
[15] = locus YPL241C, strain CIN2, active compounds read low

Measured: normalized growth

NC1C=CC=C(C(=O)O)C1 (stereo not given)
inactive: locus YAL040C, strain CLN3, active compounds read low 0.969 | locus YCL061C, strain MRC1 (second series), active compounds read low 0.989 | locus YER002W, strain NOP16, active compounds read low 0.992 | [1] 1 | [2] 0.999 | [3] 0.994 | locus YNL175C, strain NOP13, active compounds read low 0.995 | locus YNL197C, strain WHI3, active compounds read low 0.979 | locus YNL224C, strain SQS1, active compounds read low 1 | locus YOR083W, strain WHI5 (second series), active compounds read low 0.986

Fc1cc2n[nH]nc2cc1Cl
inactive: [4] 1 | [5] 0.989 | [6] 0.97 | [7] 0.919 | [8] 0.992 | [1] 0.972 | [9] 0.977 | locus YHR087W, strain rtc3, active compounds read low 0.997 | [10] 0.997 | [3] 0.958 | [11] 1.06 | locus YLR058C, strain SHM2 (second series), active compounds read low 0.978 | locus YLR085C, strain ARP6, active compounds read low 0.94 | [12] 1.06 | locus YML094W, strain GIM5, active compounds read low 0.979 | locus YMR219W, strain ESC1, active compounds read low 0.985 | [13] 0.931 | locus YNL153C, strain GIM3, active compounds read low 0.995 | locus YNL298W, strain CLA4 (second series), active compounds read low 0.977 | locus YNL322C, strain KRE1, active compounds read low 0.974 | locus YNR030W, strain Alg12, active compounds read low 0.993 | [14] 0.931 | [15] 0.978 | locus YPR135W, strain CTF4, active compounds read low 0.945

CC(=O)O[C@H]1C[C@@H](OC(C)=O)C(C)(C)C2C[C@@H](OC(C)=O)[C@@]3(C)C4=CC(=O)O[C@@H](c5ccoc5)[C@]4(C)CCC3[C@]21C (stereo not given in full)
inactive: [4] 1.01 | locus YAL021C, strain ccr4, active compounds read low 1.02 | locus YAL026C, strain drs2, active compounds read low 1 | locus YAL030W, strain snc1, active compounds read low 0.998 | locus YBL061C, strain skt5, active compounds read low 0.997 | locus YBR009C, strain hhf1, active compounds read low 0.99 | locus YBR021W, strain FUR4, active compounds read low 0.993 | locus YBR023C, strain chs3, active compounds read low 0.982 | locus YBR171W, strain sec66, active compounds read low 1 | [5] 1 | locus YBR231C, strain swc5, active compounds read low 0.989 | locus YBR279W, strain paf1, active compounds read low 1 | locus YCL011C, strain gbp2, active compounds read low 1 | locus YCL016C, strain dcc1, active compounds read low 0.997 | locus YCL029C, strain bik1, active compounds read low 1 | locus YCL061C, strain MRC1, active compounds read low 0.994 | locus YCL069W, strain vba3, active compounds read low 1.01 | locus YCR088W, strain abp1, active compounds read low 0.999 | locus YDL005C, strain med2, active compounds read low 0.989 | locus YDL035C, strain GPR1, active compounds read low 1.01 | locus YDL040C, strain nat1, active compounds read low 0.983 | locus YDL074C, strain BRE1, active compounds read low 0.993 | [6] 1 | locus YDL185W, strain tfp1, active compounds read low 1.01 | locus YDL192W, strain arf1, active compounds read low 1 | locus YDR001C, strain nth1, active compounds read low 1 | locus YDR069C, strain doa4, active compounds read low 0.983 | locus YDR101C, strain arx1, active compounds read low 1 | locus YDR137W, strain rgp1, active compounds read low 0.998 | [7] 1.01 | locus YDR159W, strain sac3, active compounds read low 0.968 | locus YDR162C, strain NBP2, active compounds read low 1.03 | locus YDR195W, strain ref2 0.961 | locus YDR297W, strain sur2, active compounds read low 1 | locus YDR318W, strain mcm21, active compounds read low 1 | locus YDR334W, strain swr1, active compounds read low 0.997 | locus YDR335W, strain msn5, active compounds read low 1 | locus YDR388W, active compounds read low 0.999 | locus YDR392W, strain spt3, active compounds read low 0.963 | locus YDR502C, strain sam2, active compounds read low 0.98 | locus YEL003W, strain gim4, active compounds read low 1.01 | locus YEL037C, strain rad23, active compounds read low 1.02 | locus YEL061C, strain CIN8 (second series), active compounds read low 1 | [8] 0.997 | locus YER015W, strain faa2, active compounds read low 0.998 | locus YER016W, strain bim1, active compounds read low 0.991 | locus YER110C, active compounds read low 0.997 | locus YER111C, strain swi4, active compounds read low 1 | locus YER155C, strain BEM2 (second series), active compounds read low 0.975 | locus YER155C, strain BEM2, active compounds read low 0.995 | locus YER167W, strain BCK2, active compounds read low 1.01 | locus YFR010W, strain ubp6, active compounds read low 1.01 | locus YGL078C, strain dbp3, active compounds read low 1.01 | locus YGL086W, strain mad1, active compounds read low 0.985 | locus YGL167C, strain pmr1, active compounds read low 0.996 | locus YGL173C, strain kem1, active compounds read low 1 | locus YGL227W, strain vid30, active compounds read low 0.998 | locus YGL240W, strain doc1, active compounds read low 0.973 | locus YGL248W, strain PDE1, active compounds read low 1 | locus YGL253W, strain hxk2, active compounds read low 1.01 | [1] 1.01 | locus YGR135W, strain pre9, active compounds read low 0.992 | [2] 1.05 | locus YGR252W, strain gcn5, active compounds read low 0.922 | locus YHR013C, strain ard1, active compounds read low 0.987 | locus YHR027C, strain rpn1, active compounds read low 0.994 | [9] 1.01 and 0.97 | locus YHR079C, strain IRE1 (second series), active compounds read low 1 | locus YHR079C, strain IRE1, active compounds read low 0.982 | locus YHR094C, strain hxt1, active compounds read low 1 | locus YHR129C, strain ARP1, active compounds read low 1.01 | locus YHR142W, strain chs7, active compounds read low 1.03 | locus YHR200W, strain rpn10, active compounds read low 0.993 | locus YIL066C, strain RNR3, active compounds read low 1.01 | locus YIL073C, strain SPO22, active compounds read low 1.03 | locus YIL125W, strain kgd1, active compounds read low 0.995 | locus YIR030C, strain dcg1, active compounds read low 0.998 | locus YJL092W, strain hpr5, active compounds read low 1.01 | locus YJL095W, strain BCK1 (second series), active compounds read low 1 | locus YJL095W, strain BCK1, active compounds read low 1.01 and 0.953 | locus YJL115W, strain asf1, active compounds read low 0.999 | locus YJL129C, strain trk1, active compounds read low 1.01 | locus YJL134W, strain LCB3, active compounds read low 1.01 | locus YJL154C, strain vps35, active compounds read low 0.999 | locus YJL164C, strain tpk1, active compounds read low 1 | locus YJL166W, strain qcr8, active compounds read low 0.994 | locus YJL168C, strain set2, active compounds read low 0.994 | locus YJL187C, strain SWE1 (second series), active compounds read low 1.01 | locus YJL187C, strain SWE1, active compounds read low 0.997 | [10] 1.01 | locus YJR066W, strain TOR1, active compounds read low 0.941 | locus YKL009W, strain mrt4, active compounds read low 0.99 | locus YKL068W, active compounds read low 1.01 | locus YKL085W, strain MDH1 (second series), active compounds read low 0.991 | locus YKL085W, strain MDH1, active compounds read low 0.991 | locus YKL160W, strain elf1, active compounds read low 0.995 | locus YKR001C, strain vps1, active compounds read low 0.992 | locus YKR026C, strain gcn3, active compounds read low 1.01 | locus YKR091W, strain srl3, active compounds read low 1 | locus YLL001W, strain dnm1, active compounds read low 1.02 | locus YLL026W, active compounds read low 0.998 | locus YLL041C, strain sdh2, active compounds read low 1 | locus YLR027C, strain aat2, active compounds read low 0.982 | [11] 1.05 | locus YLR058C, strain SHM2, active compounds read low 1.01 | locus YLR102C, strain apc9, active compounds read low 0.989 | locus YLR113W, strain HOG1, active compounds read low 1.03 | locus YLR221C, strain rsa3, active compounds read low 0.989 | locus YLR258W, strain gsy2, active compounds read low 0.978 | locus YLR262C, strain YPT6 (second series), active compounds read low 0.983 | [12] 1.09 | locus YLR268W, strain sec22, active compounds read low 1.01 | locus YLR320W, strain mms22, active compounds read low 0.977 | locus YLR330W, strain CHS5, active compounds read low 1.01 | locus YLR342W, strain FKS1, active compounds read low 0.991 | locus YLR357W, strain rsc2, active compounds read low 0.994 | locus YLR370C, strain arc18, active compounds read low 1 | locus YLR371W, strain rom2, active compounds read low 0.995 | locus YLR384C, strain iki3, active compounds read low 0.977 | locus YLR418C, strain cdc73, active compounds read low 0.973 | locus YML016C, strain PPZ1, active compounds read low 1 | locus YML032C, strain rad52, active compounds read low 1 | locus YML120C, strain ndi1, active compounds read low 1 | locus YML124C, strain tub3, active compounds read low 0.998 | locus YMR058W, strain fet3, active compounds read low 1.02 | locus YMR078C, strain ctf18, active compounds read low 0.989 | locus YMR125W, strain sto1, active compounds read low 0.998 | locus YMR129W, active compounds read low 1.01 | locus YMR205C, strain PFK2, active compounds read low 1.01 | locus YMR223W, strain ubp8, active compounds read low 0.988 | locus YMR231W, strain pep5, active compounds read low 0.962 | [13] 1.01 | locus YMR307W, strain GAS1, active compounds read low 1.05 | locus YNL067W, strain RPL9B, active compounds read low 1.01 | locus YNL071W, strain lat1, active compounds read low 1.01 | locus YNL183C, strain NPR1, active compounds read low 0.961 | locus YNL209W, strain ssb2, active compounds read low 0.992 | locus YNL233W, strain BNI4, active compounds read low 1.02 | locus YNL248C, strain rpa49, active compounds read low 1 | locus YNL250W, strain rad50, active compounds read low 1.01 | locus YNL271C, strain bni1, active compounds read low 1 | locus YNL298W, strain CLA4, active compounds read low 0.995 | locus YNL307C, strain MCK1, active compounds read low 0.995 | locus YNL322C, strain KRE1 (second series), active compounds read low 0.992 | locus YNR049C, strain mso1, active compounds read low 1 | locus YNR052C, strain pop2, active compounds read low 0.995 | locus YOL006C, strain TOP1, active compounds read low 1 | locus YOL012C, strain htz1 0.751 | locus YOL147C, strain pex11, active compounds read low 0.996 | locus YOR001W, strain rrp6, active compounds read low 0.979 | locus YOR061W, strain CKA2, active compounds read low 1 | locus YOR069W, strain VPS5, active compounds read low 0.999 | locus YOR070C, strain gyp1, active compounds read low 1.01 | locus YOR080W, strain dia2, active compounds read low 0.981 | locus YOR083W, strain WHI5, active compounds read low 1.01 | locus YOR106W, strain vam3, active compounds read low 1 | locus YOR136W, strain idh2, active compounds read low 0.991 | locus YOR144C, strain elg1, active compounds read low 0.99 | locus YOR184W, strain ser1, active compounds read low 0.999 | locus YOR231W, strain MKK1, active compounds read low 0.978 | locus YOR265W, strain rbl2, active compounds read low 0.993 | locus YOR270C, strain vph1, active compounds read low 1.04 | locus YOR290C, strain snf2, active compounds read low 1 | locus YOR316C, strain cot1, active compounds read low 1 | locus YPL051W, strain arl3, active compounds read low 0.977 | [14] 1.01 | locus YPL078C, strain atp4, active compounds read low 1 | locus YPL106C, strain sse1, active compounds read low 0.975 | locus YPL240C, strain hsp82, active compounds read low 0.997 | [15] 1.01 | locus YPL256C, strain CLN2, active compounds read low 0.957 | locus YPR119W, strain clb2, active compounds read low 0.995 | locus YPR141C, strain kar3, active compounds read low 1.01 | locus YPR163C, strain tif3, active compounds read low 1 | locus YPR167C, strain met16, active compounds read low 0.995 | strain wtn01, active compounds read low 0.993
